Experimental data taken from the supplement of paper PMC10849652.
Targets with a hit are over-represented here; the source holds about 8,800 in all. About 0.5% of all pairs of compound and target were hits.

Assays:
Experiment in all cases: log2 fold change, soluble protein after heating vs DMSO (PISA); higher = thermal stabilisation; K562 lysate, 10 uM; active = over 0.2 and 3.5 SD of the protein, either way, in both replicates (recomputed)
ibrutinib = compound: C=CC(=O)N1CCC[C@@H](n2nc(-c3ccc(Oc4ccccc4)cc3)c3c(N)ncnc32)C1 [ibrutinib]
Outline: (§1)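 Values give the log-two fold change in thermal stability against solvent controls, from duplicates. Crude K562 extract at 1 mg/mL protein, made by dounce homogenisation in PBS pH 7.4 with 1 mM MgCl2, was treated with 10 μM compound for 30 min. After 3 min heating across 48°C-58°C, aliquots were pooled, adjusted to 0.5% NP-40 at 4°C and centrifuged at 21,000xg for 90 min. The supernatant was measured by TMTpro 16plex LC-MS/MS with channel sums equalised.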

[1] = compound: CC(=O)c1cnc2ccc(-c3cc(Cl)c(O)c(Cl)c3)nc2c1N[C@H]1CC[C@H](CN(C)C)CC1
Outline: as §1

ralimetinib = compound: CC(C)(C)Cn1c(N)nc2ccc(-c3[nH]c(C(C)(C)C)nc3-c3ccc(F)cc3)nc21 [ralimetinib]
Outline: as §1

[2] = compound: CC(C)(O)CC(=O)NCCn1ccc2ncnc(Nc3ccc(Oc4cccc(C(F)(F)F)c4)c(Cl)c3)c21
Outline: as §1

[3] = compound: CC(C)C1=C2N=C(C=C(N2N=C1)NCC3=CC=CC=C3)NCCCCCCN
Outline: as §1

[4] = compound: CC1=C(C(CC(=O)N1)C2=CC=C(C=C2)C(F)(F)F)C(=O)NC3=C(C=C4C(=C3)C=NN4)F
Outline: as §1

[5] = compound: CC1=C(C2=C(C=C1)C(=O)C3=CC=CC=C3N2CCCN)C
Outline: as §1

[6] = compound: CC1=C(C=C(C=C1)NC(=O)C2=CC(=CC=C2)C(C)(C)C#N)NC3=CC4=C(C=C3)N=CN(C4=O)C
Outline: as §1

[7] = compound: CC1=C(C=C(C=C1)NC(=O)C2=CC(=CC=C2)N(C)C)NC(=O)C3=CC=C(C=C3)O
Outline: as §1

[8] = compound: CC1=CC=C(C=C1)SC2=C3C=C(SC3=CN=C2)C(=O)N
Outline: as §1

vemurafenib = compound: CCCS(=O)(=O)Nc1ccc(F)c(C(=O)c2c[nH]c3ncc(-c4ccc(Cl)cc4)cc23)c1F [vemurafenib]
Outline: as §1

[9] = compound: CCCS(=O)(=O)Nc1ccc(F)c(C(=O)c2c[nH]c3ncc(Cl)cc23)c1F
Outline: as §1

barasertib = compound: CCN(CCCOc1ccc2c(Nc3cc(CC(=O)Nc4cccc(F)c4)[nH]n3)ncnc2c1)CCOP(=O)(O)O [barasertib]
Outline: as §1

[10] = compound: CC[C@@H]1C(=O)N(C)c2cnc(Nc3ccc(C(=O)NC4CCN(C)CC4)cc3OC)nc2N1C1CCCC1
Outline: as §1

volasertib = compound: CC[C@@H]1C(=O)N(C)c2cnc(Nc3ccc(C(=O)N[C@H]4CC[C@H](N5CCN(CC6CC6)CC5)CC4)cc3OC)nc2N1C(C)C [volasertib]
Outline: as §1

[11] = compound: CCn1c(C(=O)N(C2CC2)C2CC2)cc2c3c(ncn3C)c(Nc3cc(C)n(C)n3)nc21
Outline: as §1

[12] = compound: CCn1cc(-c2ccnc3[nH]c(-c4cccc(CN(C)C)c4)cc23)c(-c2ccc(NC(=O)N(C)C)cc2)n1
Outline: as §1

[13] = compound: CN1CCC(CNc2ccc3ncc(-c4cccc(OC(F)(F)F)c4)n3n2)CC1
Outline: as §1

saracatinib = compound: CN1CCN(CCOc2cc(OC3CCOCC3)c3c(Nc4c(Cl)ccc5c4OCO5)ncnc3c2)CC1 [saracatinib]
Outline: as §1

sotrastaurin = compound: CN1CCN(c2nc(C3=C(c4c[nH]c5ccccc45)C(=O)NC3=O)c3ccccc3n2)CC1 [sotrastaurin]
Outline: as §1

Measured: log2 fold change

SYF2 (UniProt O95926)
Chain of UniProt O95926 (O95926 whole entry, looked up): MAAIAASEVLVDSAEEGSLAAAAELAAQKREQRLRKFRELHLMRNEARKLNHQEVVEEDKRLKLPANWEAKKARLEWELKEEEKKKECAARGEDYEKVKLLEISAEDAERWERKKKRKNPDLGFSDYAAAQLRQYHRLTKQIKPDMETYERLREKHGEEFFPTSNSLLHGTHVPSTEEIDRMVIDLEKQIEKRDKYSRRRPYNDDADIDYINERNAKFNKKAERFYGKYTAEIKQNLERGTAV
inactive: ibrutinib 0.094 | [1] 0.023 | ralimetinib -0.019 | [2] 0.001 | [3] -0.02 | [4] -0.027 | [5] -0.122 | [6] 0.037 | [7] 0.066 | [8] -0.061 | vemurafenib -0.012 | [9] -0.042 | barasertib -0.039 | [10] 0.096 | volasertib 0.038 | [11] -0.044 | [12] -0.043 | [13] 0.028 | saracatinib 0.015 | sotrastaurin -0.008

SLC25A32 (UniProt Q9H2D1)
inactive: ibrutinib 0.029 | [1] 0.005 | ralimetinib 0.006 | [2] -0.017 | [3] -0.017 | [4] -0.03 | [5] -0.031 | [6] 0.048 | [7] -0.021 | [8] -0.007 | vemurafenib 0.053 | [9] 0.01 | barasertib -0.012 | [10] -0.013 | volasertib 0.002 | [11] -0.045 | [12] -0.129 | [13] 0.054 | saracatinib 0.029 | sotrastaurin 0.007

SSB (UniProt E7ERC4)
active: [12] 1.92
inactive: ibrutinib 0.14 | [1] -0.087 | ralimetinib -0.009 | [2] -0.075 | [3] -0.046 | [4] 0.062 | [5] 0.014 | [6] 0.239 | [7] 0.093 | [8] -0.013 | vemurafenib 0.111 | [9] 0 | barasertib -0.04 | [10] -0.281 | volasertib 0.003 | [11] -0.134 | [13] -0.377 | saracatinib 0.013 | sotrastaurin -0.012

SLC7A5 (UniProt Q01650)
Chain of UniProt Q01650 (Q01650 whole entry, looked up): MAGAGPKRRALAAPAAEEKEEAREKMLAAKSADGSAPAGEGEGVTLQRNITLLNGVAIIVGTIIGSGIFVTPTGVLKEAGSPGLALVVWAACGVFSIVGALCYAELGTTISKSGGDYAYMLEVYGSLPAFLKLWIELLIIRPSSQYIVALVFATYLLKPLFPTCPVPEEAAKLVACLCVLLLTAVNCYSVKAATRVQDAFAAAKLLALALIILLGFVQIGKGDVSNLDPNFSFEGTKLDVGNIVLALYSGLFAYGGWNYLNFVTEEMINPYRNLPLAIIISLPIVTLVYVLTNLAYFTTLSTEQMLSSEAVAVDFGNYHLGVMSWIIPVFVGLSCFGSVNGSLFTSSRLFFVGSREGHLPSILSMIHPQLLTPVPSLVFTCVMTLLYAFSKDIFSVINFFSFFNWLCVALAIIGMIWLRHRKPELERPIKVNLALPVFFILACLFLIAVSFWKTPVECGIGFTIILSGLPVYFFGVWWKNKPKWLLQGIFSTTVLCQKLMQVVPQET
active: [12] -0.312
inactive: ibrutinib -0.011 | [1] -0.01 | ralimetinib 0.018 | [2] -0.042 | [3] 0.036 | [4] -0.031 | [5] -0.003 | [6] 0.075 | [7] -0.043 | [8] 0 | vemurafenib -0.027 | [9] -0.017 | barasertib -0.038 | [10] -0.031 | volasertib 0.06 | [11] -0.001 | [13] 0.183 | saracatinib 0.056 | sotrastaurin 0.046

SLC11A2 isoform 3 (UniProt P49281)
Chain of UniProt P49281 (P49281 whole entry, looked up): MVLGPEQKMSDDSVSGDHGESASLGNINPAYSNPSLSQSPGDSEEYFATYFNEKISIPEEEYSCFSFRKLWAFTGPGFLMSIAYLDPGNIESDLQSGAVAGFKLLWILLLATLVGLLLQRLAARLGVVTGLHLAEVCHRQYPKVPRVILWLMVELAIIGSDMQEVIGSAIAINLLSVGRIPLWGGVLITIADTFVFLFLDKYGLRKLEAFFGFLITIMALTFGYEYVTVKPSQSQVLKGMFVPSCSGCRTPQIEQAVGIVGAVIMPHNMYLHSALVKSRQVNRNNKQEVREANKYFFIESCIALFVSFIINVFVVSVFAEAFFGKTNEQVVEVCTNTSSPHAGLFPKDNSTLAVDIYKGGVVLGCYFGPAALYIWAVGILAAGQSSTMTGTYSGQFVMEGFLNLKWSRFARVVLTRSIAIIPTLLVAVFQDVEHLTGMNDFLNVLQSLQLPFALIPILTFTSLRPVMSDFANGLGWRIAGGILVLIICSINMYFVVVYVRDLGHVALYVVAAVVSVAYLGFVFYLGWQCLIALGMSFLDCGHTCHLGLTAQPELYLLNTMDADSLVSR
inactive: ibrutinib -0.032 | [1] -0.018 | ralimetinib -0.038 | [2] -0.093 | [3] 0.017 | [4] 0.242 | [5] -0.001 | [6] 0.094 | [7] 0.001 | [8] 0.003 | vemurafenib -0.009 | [9] 0.043 | barasertib 0.019 | [10] 0.073 | volasertib 0.026 | [11] 0.036 | [12] -0.082 | [13] 0.074 | saracatinib 0.028 | sotrastaurin -0.012

SPG11 (UniProt Q96JI7)
inactive: ibrutinib 0.077 | [1] 0.068 | ralimetinib 0.049 | [2] -0.024 | [3] -0.011 | [4] -0.048 | [5] -0.063 | [6] -0.061 | [7] 0.098 | [8] 0.007 | vemurafenib 0.084 | [9] -0.011 | barasertib 0.006 | [10] -0.042 | volasertib -0.037 | [11] -0.05 | [12] 0.06 | [13] -0.13 | saracatinib 0.077 | sotrastaurin 0.007

SH3BGRL2 (UniProt Q9UJC5)
Chain of UniProt Q9UJC5 (Q9UJC5 whole entry, looked up): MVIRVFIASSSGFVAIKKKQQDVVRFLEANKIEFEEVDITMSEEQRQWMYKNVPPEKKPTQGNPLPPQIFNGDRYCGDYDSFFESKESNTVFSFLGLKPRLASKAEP
inactive: ibrutinib -0.014 | [1] 0.027 | ralimetinib 0.006 | [2] -0.014 | [3] 0.035 | [4] 0.03 | [5] -0.004 | [6] 0.036 | [7] -0.072 | [8] 0.053 | vemurafenib -0.013 | [9] 0.021 | barasertib 0.022 | [10] 0.076 | volasertib 0.006 | [11] -0.007 | [13] -0.052 | saracatinib 0.014 | sotrastaurin 0.002
active: [12] 0.387

SHKBP1 (UniProt Q8TBC3)
inactive: ibrutinib 0.064 | [1] -0.02 | ralimetinib 0.063 | [2] 0.006 | [3] 0.067 | [4] -0.005 | [5] -0.051 | [6] 0.038 | [7] 0.052 | [8] 0.004 | vemurafenib 0.079 | [9] -0.017 | barasertib 0.03 | [10] -0.038 | volasertib 0.033 | [11] -0.058 | [12] -0.093 | [13] 0.103 | saracatinib 0.013 | sotrastaurin 0.017

SND1 (UniProt Q7KZF4)
inactive: ibrutinib 0.012 | [1] 0.004 | ralimetinib 0.03 | [2] 0.044 | [3] 0.027 | [4] 0.024 | [5] 0.015 | [6] 0.003 | [7] 0.038 | [8] 0.024 | vemurafenib 0.024 | [9] 0.017 | barasertib 0.021 | [10] -0.099 | volasertib -0.084 | [11] 0.037 | [12] 0.058 | [13] -0.078 | saracatinib 0.014 | sotrastaurin 0.031

SSB (UniProt P05455)
inactive: ibrutinib -0.007 | [1] -0.009 | ralimetinib -0.005 | [2] -0.006 | [3] 0.004 | [4] -0.015 | [5] -0.013 | [6] -0.006 | [7] 0.007 | [8] 0.006 | vemurafenib -0.004 | [9] -0.02 | barasertib -0.001 | [10] -0.011 | volasertib 0.011 | [11] 0.002 | [12] 0.011 | [13] -0.021 | saracatinib -0.015 | sotrastaurin -0.016

SP1 (UniProt P08047)
Chain of UniProt P08047 (P08047 whole entry, looked up): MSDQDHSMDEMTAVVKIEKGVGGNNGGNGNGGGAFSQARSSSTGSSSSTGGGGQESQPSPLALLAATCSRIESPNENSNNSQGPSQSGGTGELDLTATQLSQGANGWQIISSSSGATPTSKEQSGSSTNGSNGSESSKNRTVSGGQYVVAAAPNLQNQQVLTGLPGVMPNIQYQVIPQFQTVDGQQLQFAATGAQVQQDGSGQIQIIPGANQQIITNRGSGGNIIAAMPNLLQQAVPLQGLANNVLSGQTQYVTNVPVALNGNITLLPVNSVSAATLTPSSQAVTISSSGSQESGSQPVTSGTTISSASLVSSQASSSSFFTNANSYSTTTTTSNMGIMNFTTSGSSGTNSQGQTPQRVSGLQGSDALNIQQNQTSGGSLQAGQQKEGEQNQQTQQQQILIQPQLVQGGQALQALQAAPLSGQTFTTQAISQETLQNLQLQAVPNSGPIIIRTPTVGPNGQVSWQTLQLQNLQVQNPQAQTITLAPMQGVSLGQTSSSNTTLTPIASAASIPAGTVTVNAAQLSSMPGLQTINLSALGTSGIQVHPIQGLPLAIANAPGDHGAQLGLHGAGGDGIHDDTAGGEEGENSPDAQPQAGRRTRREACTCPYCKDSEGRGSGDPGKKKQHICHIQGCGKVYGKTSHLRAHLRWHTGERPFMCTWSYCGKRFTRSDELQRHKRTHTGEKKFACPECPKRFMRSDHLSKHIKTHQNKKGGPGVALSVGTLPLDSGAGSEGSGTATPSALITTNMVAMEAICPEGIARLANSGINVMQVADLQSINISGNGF
inactive: ibrutinib 0.04 | [1] 0.017 | ralimetinib -0.018 | [2] -0.049 | [3] -0.103 | [4] -0.013 | [5] 0.061 | [6] 0.22 | [7] 0.017 | [8] -0.027 | vemurafenib -0.115 | [9] 0.056 | barasertib 0.045 | [10] 0.015 | volasertib 0.043 | [11] -0.008 | [12] -0.061 | [13] 0.019 | saracatinib 0.037 | sotrastaurin -0.154

SLC19A1 (UniProt P41440)
Chain of UniProt P41440 (P41440 whole entry, looked up): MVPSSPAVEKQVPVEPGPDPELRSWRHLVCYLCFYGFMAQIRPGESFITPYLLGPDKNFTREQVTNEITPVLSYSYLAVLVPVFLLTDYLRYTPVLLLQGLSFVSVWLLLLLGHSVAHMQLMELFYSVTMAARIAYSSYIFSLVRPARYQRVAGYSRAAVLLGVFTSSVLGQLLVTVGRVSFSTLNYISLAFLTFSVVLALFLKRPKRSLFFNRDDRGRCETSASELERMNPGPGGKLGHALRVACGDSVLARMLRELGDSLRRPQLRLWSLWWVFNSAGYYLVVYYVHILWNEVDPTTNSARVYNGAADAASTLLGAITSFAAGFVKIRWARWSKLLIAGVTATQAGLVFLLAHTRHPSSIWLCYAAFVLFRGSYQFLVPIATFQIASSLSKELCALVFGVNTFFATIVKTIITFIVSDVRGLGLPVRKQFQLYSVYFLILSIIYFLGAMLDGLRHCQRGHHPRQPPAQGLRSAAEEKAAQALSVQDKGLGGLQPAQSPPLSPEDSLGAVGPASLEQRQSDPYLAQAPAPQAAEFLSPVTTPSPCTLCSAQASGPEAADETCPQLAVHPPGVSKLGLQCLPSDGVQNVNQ
inactive: ibrutinib 0.049 | [1] 0.013 | ralimetinib -0.004 | [2] -0.054 | [3] -0.019 | [4] 0.019 | [5] -0.044 | [6] 0.009 | [7] 0.004 | [8] -0.003 | vemurafenib 0.028 | [9] -0.005 | barasertib 0.059 | [10] 0.014 | volasertib 0.047 | [11] -0.036 | [12] -0.203 | [13] 0.165 | saracatinib 0.019 | sotrastaurin 0.025

SMARCAD1 isoform 2 (UniProt Q9H4L7)
Chain of UniProt Q9H4L7 (Q9H4L7 whole entry, looked up): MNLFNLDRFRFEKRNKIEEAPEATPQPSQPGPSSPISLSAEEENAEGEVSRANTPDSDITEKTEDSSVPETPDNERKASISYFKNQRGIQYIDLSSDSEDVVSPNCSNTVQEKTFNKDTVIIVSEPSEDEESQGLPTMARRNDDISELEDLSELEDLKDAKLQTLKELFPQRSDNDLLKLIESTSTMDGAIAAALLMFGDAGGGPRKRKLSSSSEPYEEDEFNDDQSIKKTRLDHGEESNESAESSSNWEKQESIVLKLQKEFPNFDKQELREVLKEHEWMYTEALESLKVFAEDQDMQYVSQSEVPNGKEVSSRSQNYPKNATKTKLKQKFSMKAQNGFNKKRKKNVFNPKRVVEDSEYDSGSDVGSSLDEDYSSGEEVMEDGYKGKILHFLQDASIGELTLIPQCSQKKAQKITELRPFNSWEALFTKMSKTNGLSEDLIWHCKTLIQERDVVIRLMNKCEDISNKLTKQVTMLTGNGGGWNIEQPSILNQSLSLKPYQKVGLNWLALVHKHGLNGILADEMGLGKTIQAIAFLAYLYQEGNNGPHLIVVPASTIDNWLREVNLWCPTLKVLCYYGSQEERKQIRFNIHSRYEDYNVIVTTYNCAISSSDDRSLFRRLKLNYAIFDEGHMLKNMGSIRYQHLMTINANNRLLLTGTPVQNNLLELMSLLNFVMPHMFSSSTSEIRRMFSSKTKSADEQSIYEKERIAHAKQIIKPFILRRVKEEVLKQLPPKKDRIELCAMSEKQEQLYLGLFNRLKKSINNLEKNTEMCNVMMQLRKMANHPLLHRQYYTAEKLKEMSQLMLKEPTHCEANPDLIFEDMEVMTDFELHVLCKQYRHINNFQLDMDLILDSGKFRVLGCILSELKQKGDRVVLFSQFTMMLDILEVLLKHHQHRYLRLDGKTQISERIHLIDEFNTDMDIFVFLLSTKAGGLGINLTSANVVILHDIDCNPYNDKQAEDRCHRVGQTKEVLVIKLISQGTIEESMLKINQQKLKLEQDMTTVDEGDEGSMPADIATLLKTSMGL
inactive: ibrutinib 0.006 | [1] -0.021 | ralimetinib 0.022 | [2] -0.016 | [3] 0.007 | [4] 0.008 | [5] 0.012 | [6] 0.021 | [7] 0.014 | [8] -0.022 | vemurafenib 0.014 | [9] 0.034 | barasertib 0.021 | [10] -0.039 | volasertib -0.048 | [11] 0.017 | [12] -0.005 | [13] -0.057 | saracatinib 0.008 | sotrastaurin 0.002

TAPT1 (UniProt Q6NXT6)
active: [12] -0.229
inactive: ibrutinib 0.071 | [1] 0.012 | ralimetinib -0.029 | [2] -0.07 | [3] 0.004 | [4] -0.019 | [5] -0.014 | [6] 0.09 | [7] -0.004 | [8] -0.027 | vemurafenib 0.031 | [9] 0.043 | barasertib -0.039 | [10] 0.024 | volasertib 0.028 | [11] -0.026 | [13] 0.106 | saracatinib -0.014 | sotrastaurin -0.002

STK11IP (UniProt Q8N1F8)
Chain of UniProt Q8N1F8 (Q8N1F8 whole entry, looked up): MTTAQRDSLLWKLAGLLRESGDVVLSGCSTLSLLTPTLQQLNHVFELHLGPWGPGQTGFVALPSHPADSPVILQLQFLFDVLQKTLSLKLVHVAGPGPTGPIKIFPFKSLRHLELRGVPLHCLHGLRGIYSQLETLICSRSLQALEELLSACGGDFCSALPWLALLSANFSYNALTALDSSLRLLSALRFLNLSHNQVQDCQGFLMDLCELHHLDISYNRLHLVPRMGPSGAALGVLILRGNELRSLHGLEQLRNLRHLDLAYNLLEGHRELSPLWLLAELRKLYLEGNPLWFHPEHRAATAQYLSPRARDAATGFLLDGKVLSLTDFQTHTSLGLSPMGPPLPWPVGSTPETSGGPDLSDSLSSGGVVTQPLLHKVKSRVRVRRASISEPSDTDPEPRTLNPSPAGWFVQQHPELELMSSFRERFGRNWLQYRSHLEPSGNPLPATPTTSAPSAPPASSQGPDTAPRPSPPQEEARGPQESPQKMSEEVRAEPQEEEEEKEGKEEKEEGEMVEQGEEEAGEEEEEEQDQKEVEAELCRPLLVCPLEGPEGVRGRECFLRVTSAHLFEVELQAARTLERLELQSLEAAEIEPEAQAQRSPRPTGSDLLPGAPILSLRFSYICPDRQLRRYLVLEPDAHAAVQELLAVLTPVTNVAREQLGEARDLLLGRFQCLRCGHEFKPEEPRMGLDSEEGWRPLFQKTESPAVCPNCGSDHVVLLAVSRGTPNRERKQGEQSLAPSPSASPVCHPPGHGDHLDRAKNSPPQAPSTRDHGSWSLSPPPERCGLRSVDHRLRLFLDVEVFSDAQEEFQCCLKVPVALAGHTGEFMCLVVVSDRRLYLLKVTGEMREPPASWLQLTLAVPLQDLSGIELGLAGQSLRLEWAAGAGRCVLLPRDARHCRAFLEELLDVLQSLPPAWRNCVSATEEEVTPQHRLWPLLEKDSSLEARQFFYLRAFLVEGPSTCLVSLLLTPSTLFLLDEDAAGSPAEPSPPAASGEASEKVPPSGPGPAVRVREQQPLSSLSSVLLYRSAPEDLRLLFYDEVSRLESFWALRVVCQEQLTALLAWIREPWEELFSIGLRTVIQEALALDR
inactive: ibrutinib -0.016 | [1] -0.024 | ralimetinib 0.044 | [2] -0.055 | [3] 0 | [4] 0.046 | [5] 0.024 | [6] -0.009 | [7] 0 | [8] 0.015 | vemurafenib -0.016 | [9] 0.018 | barasertib -0.04 | [10] 0.075 | volasertib -0.067 | [11] 0.002 | [12] 0.015 | [13] -0.072 | saracatinib 0.012 | sotrastaurin 0.016

SNRPF (UniProt P62306)
Chain of UniProt P62306 (P62306 whole entry, looked up): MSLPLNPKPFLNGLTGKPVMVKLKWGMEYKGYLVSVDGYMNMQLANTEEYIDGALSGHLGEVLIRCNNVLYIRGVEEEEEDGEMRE
active: [12] -0.35
inactive: ibrutinib -0.027 | [1] -0.013 | ralimetinib -0.024 | [2] -0.072 | [3] -0.004 | [4] 0.015 | [5] -0.137 | [6] 0.018 | [7] 0.028 | [8] -0.082 | vemurafenib 0.023 | [9] 0.002 | barasertib 0.045 | [10] 0.067 | volasertib 0.032 | [11] -0.051 | [13] 0.24 | saracatinib -0.044 | sotrastaurin 0.042
